# SKKanGAS inh: inhibitors of SKKanGAS S. pyogenes growth in kanamycin (SK-promoter or general growth effect). BacTiter-Glo, 6 h. inhibition, % at 7.5 µM. 300,000 compounds, 1.3% hits;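 active = mean replicate score, as percent of positive control median, at least 50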;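 note: strain carries kanamycin resistance gene driven by streptokinase promoter and grows in 40 µg/ml kanamycin; loss of luminescence reflects streptokinase promoter inhibition or plain growth inhibition; 0% = median of DMSO wells and 100% = positive control at its reference dose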
# tim23-1 inh: inhibits growth of tim23-1 mutant yeast; S. cerevisiae tim23-1 growth, BacTiter-Glo luminescence, 24 h; 330,000 compounds, 1.3% hits; inhibition, % at 20 µM;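 active = growth inhibition of the mutant yeast at or above 50%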;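 note: temperature-sensitive mutant grown at 25 °C; plate controls were DMSO-treated mutant yeast for no effect and medium wells lacking yeast for full effect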
# TIM10 inh: inhibits growth of TIM10 yeast strain; S. cerevisiae TIM10 strain growth, BacTiter-Glo luminescence, 24 h; inhibition, % at 10 µM; 330,000 compounds, 1.4% hits; AID 463195;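 active = inhibition of 40% or more at the single tested concentration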;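 note: wild-type TIM10 isogenic control strain grown at permissive 25 °C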
# ATG4B inh: ATG4B (human) cysteine protease inhibition; Q9Y4P1; ATG4B cleavage of LC3-PLA2, NBD-HPC fluorescence, 1 h; inhibition, % at 8.33 µM; 340,000 compounds, 0.51% hits; AID 504462; in the data active = inhibition above about 40%
# Target sequence (Q9Y4P1 whole entry, looked up): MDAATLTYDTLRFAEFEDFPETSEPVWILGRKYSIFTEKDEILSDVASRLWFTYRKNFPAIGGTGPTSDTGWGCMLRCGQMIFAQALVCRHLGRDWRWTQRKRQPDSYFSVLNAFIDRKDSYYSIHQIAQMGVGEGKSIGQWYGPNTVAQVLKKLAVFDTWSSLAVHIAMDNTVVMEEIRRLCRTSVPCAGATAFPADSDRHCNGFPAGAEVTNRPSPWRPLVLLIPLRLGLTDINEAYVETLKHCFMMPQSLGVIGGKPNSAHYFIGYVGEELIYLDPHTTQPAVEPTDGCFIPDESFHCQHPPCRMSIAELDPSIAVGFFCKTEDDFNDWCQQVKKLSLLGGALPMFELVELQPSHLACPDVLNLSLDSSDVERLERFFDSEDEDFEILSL
# PfHsp90 yeast 2: inhibits growth of yeast expressing Plasmodium falciparum Hsp90. S. cerevisiae expressing PfHsp90, BacTiter-Glo ATP, 48 h; yeast lacking PDR1 and PDR3 efflux regulators. inhibition, % at 9.4 µM. 310,000 compounds, 0.32% hits;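 active = every replicate shows inhibition above about 80%, whatever the replicate mean, limit read from the data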;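 note: 0% = DMSO neutral controls and 100% = 20 µM radicicol positive controls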
# tim10-1 inh: growth inhibitors of tim10-1 mutant yeast | S. cerevisiae tim10-1 ts strain growth, BacTiter-Glo, 24 h | inhibition, % at 20 µM | 330,000 compounds, 2.2% hits | AID 463190;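 active = inhibition of at least 40%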;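 note: mutant grown at 25 °C; 0% = DMSO wells with yeast and 100% = wells holding no yeast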
# Starred values were filed as active, the others as inactive; x = no result given. Rows were chosen to be rich in hits. Some 4.7% of all compounds tested hit in one or more screens of this group.
SMILES,SKKanGAS inh,tim23-1 inh,TIM10 inh,ATG4B inh,PfHsp90 yeast 2,tim10-1 inh
O=[N+]([O-])c1ccc(Cl)c(S(=O)(=O)n2ccnc2)c1,4.1,8.7,-13.1,-4.6,0.2,-2.0
O=C(/C=C1\C(=O)Nc2ccccc21)/C=C1\C(=O)Nc2ccccc21,x,x,x,2.2,-19.3,x
O=C(NN=C1c2ccccc2-c2ccccc21)c1cccc(Br)c1,71.8*,-26.4,24.4,-11.6,-7.6,17.4
COc1ccc(C(=O)NNC(=S)NC(=O)c2ccc(Br)o2)cc1OC,65.8*,4.6,1.7,-5.3,10.7,21.0
CCCCCCCCOC(=O)c1cc([N+](=O)[O-])c(Sc2ncnc3nc[nH]c23)c([N+](=O)[O-])c1,x,x,x,-2.0,106.5*,x
Cc1nc(-c2cccc(NC(=O)c3cccs3)c2)cs1,-5.7,33.1,15.0,2.4,2.0,-2.8
NC(=O)C1CCN(C(=O)c2ccc(OCC(=O)Nc3cccc(C(F)(F)F)c3)cc2)CC1,-0.5,7.4,15.2,1.4,x,11.6
COc1ccc(S(=O)(=O)N(CC(=O)Nc2ccc(S(=O)(=O)N3CCOCC3)cc2)Cc2ccc(F)cc2)cc1,8.1,15.4,-1.9,-13.7,14.7,17.7
N/C(=N\OC(=O)/C=C/c1ccccc1)c1ccc(Cl)cc1,48.3,11.1,15.0,-13.8,6.4,8.4
Cc1ccc2nc(-c3ccccn3)c(NC3CCCC3)n2c1,96.3*,23.3,16.5,13.4,-9.2,30.2
CN(CCOc1ccc(Cl)cc1)C(=O)c1ccc2c(=O)n3c(nc2c1)CCC3,-2.5,16.4,15.0,-6.5,x,1.3
COC(=O)c1ccccc1NC(=O)CSc1nnc(-c2cccnc2)n1C,-0.5,2.6,7.9,-13.9,-22.2,5.5
Cc1c(C(=O)/C=C/N(C)C)nnn1-c1ccc(Cl)c(Cl)c1,11.0,19.7,16.4,8.9,-33.7,-2.1
Oc1ccc(Cl)cc1C1=NNC(c2cccs2)C1 (stereo not given),60.7*,44.8,30.5,-7.8,-34.0,-11.9
COCCNC(=S)N1C2CCC1CC(NC(=O)NC13CC4CC(CC(C4)C1)C3)C2 (stereo not given),0.7,7.1,5.3,19.2,13.2,0.7
CCCCSc1nc(C)cc(SCC(=O)N/N=C/c2cccc(OC)c2O)n1,69.8*,25.6,20.0,-8.5,-9.3,19.0
COc1cc(Br)cc(/C=N/NC(=O)Cc2ccc(C(F)(F)F)cc2[N+](=O)[O-])c1O,97.8*,5.7,17.5,14.1,-19.1,13.3
Cc1nn(C(C)C(=O)NC2C(=O)N3C(C(=O)O)=C(CSc4nnnn4C)CSC23)cc1Cl (stereo not given),100.0*,0.0,-9.7,-10.9,-4.9,-1.2
Cc1cc2ncn(C(=O)c3c(-c4c(Cl)cccc4Cl)noc3C)c2cc1C,1.9,5.7,4.5,-6.8,10.8,10.8
COc1ccc2c(c1)c(/C=N/Nc1nc3ccccc3[nH]1)c(C)n2C,71.2*,16.2,-7.2,-13.9,13.8,20.4
Cc1cc2c(cc1C)-c1c(ssc1=Nc1ccc(S(N)(=O)=O)cc1)C(C)(C)N2,50.0*,3.4,8.6,-4.3,0.1,10.1
C=CCn1c(SCC(=O)N2CCCCC2)nc(O)cc1=O,14.2,-4.6,3.1,-10.6,5.9,7.2
O=C(CCl)Nc1ccccc1Sc1ccccc1,16.3,7.6,-1.9,10.4,2.3,18.8
Cc1ccc(OCc2n[nH]c(=S)n2C2CCCCC2)cc1,-18.5,40.2,38.5,-1.2,90.3*,33.9
CCCCCC(=O)NNC(=S)NC(C)=O,8.7,-32.2,-15.8,-7.6,-2.2,25.8
SMILES,SKKanGAS inh,tim23-1 inh,TIM10 inh,ATG4B inh,PfHsp90 yeast 2,tim10-1 inh
CN(Cc1cnc2nc(N)nc(N)c2n1)c1ccc(C(=O)N[C@@H](CCC(=O)O)C(=O)O)cc1,88.5*,-7.7,2.9,-4.0,-68.8,-9.1
Cc1cccc(NC(=O)c2nc[nH]c2C(=O)N[C@@H](CC(C)C)C(=O)OCc2ccccc2)c1,92.2*,25.4,26.9,-9.3,-2.8,18.6
COc1cc(NC(=O)CN2CCC(Cc3ccccc3)CC2)c(C)cc1[N+](=O)[O-],-1.8,10.7,6.8,8.1,4.6,10.2
COc1ccc(N2CCN(C(=O)CSc3nc4c(c(=O)n(C)c(=O)n4C)n3C(C)C)CC2)cc1,7.7,21.6,15.4,-7.2,-12.9,16.9
CCc1cc2c(COC(=O)c3cccc(NS(C)(=O)=O)c3)cc(=O)oc2cc1O,49.6*,-7.9,1.8,-8.9,-9.4,-24.5
Cc1noc(NS(=O)(=O)c2ccc(NC(=O)CCn3c(=O)oc4ccccc43)cc2)c1C,-1.9,-7.8,-9.7,5.1,-3.6,-15.4
Cc1nc(C)c(C(=O)N/N=C/c2cc(Br)ccc2O)s1,90.6*,39.1,34.6,-2.4,-17.9,4.0
CC(=O)OCC1=C(C(=O)O)N2C(=O)C(NC(=O)c3ccc(F)cc3)C2SC1 (stereo not given),90.3*,9.2,11.8,1.4,-1.4,-1.7
NS(=O)(=O)c1ccc(-c2ccc(/C=C3\SC(=S)N(C4CCS(=O)(=O)C4)C3=O)o2)cc1 (stereo not given),73.4*,20.0,5.7,-9.4,-11.6,25.3
COc1ccc(NC(=O)c2nc[nH]c2C(=O)N[C@@H](CC(C)C)C(=O)OC(C)(C)C)cc1,75.5*,33.0,12.8,-10.4,-30.9,16.9
Nc1nc(CN2CCC(Cc3ccccc3)CC2)nc(Nc2ccccc2)n1,49.7*,-0.1,-2.3,3.3,-38.5,4.3
NC(=O)c1ccc(Oc2ncc(C(F)(F)F)cc2Cl)cc1,-25.6,15.7,-0.2,-6.5,10.5,4.0
O=C(Nc1ccccc1C(=O)Nc1nnc(C(F)(F)F)s1)c1ccccc1,97.0*,25.7,-10.1,10.2,-9.8,12.9
CCOc1ccccc1C(=O)NCC(=O)NCCCSc1ccccc1,-12.6,19.5,4.2,-11.6,17.0,16.2
S=c1[nH]c2ccc3ccccc3c2[nH]1,-2.8,20.7,17.0,-8.7,-0.8,19.3
COc1cc(OC)c(OC)cc1/C=N/Nc1nc2ccccc2[nH]1,-6.6,6.8,2.5,-8.9,-1.9,1.4
CCOC(=O)C1CCN(C(=O)CNC(=O)c2nn(-c3ccc(OC)c(Cl)c3)c(=O)c3ccccc23)CC1,-0.2,29.5,5.7,3.1,17.5,20.5
COCC1=C(C(=O)OC(C)OC(=O)OC(C)C)N2C(=O)[C@@H](NC(=O)/C(=N\OC)c3csc(N)n3)[C@H]2SC1 (stereo not given in full),101.8*,1.4,-4.8,1.8,17.3,-0.9
CCCc1cc(=O)oc2cc(OCc3ccc(OC)cc3)c(Cl)cc12,2.3,7.2,-3.0,1.2,-0.4,10.9
CC(C)(C)c1ccc(C(=O)NNC(=S)NC(=O)c2cccnc2)cc1,100.0*,-14.9,-4.5,-11.6,-73.2,11.9
